Test [1] can be described thus: qHTS assay to identify small molecule agonists of the progesterone receptor (PR) signaling pathway - cell viability counter screen (AID 1346799; calls by dose curve; also: nearly all actives have a fitted effect of over 45% in size; also: potency is read from the fitted curve at half-maximal effect). In outline: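 Luminescence from CellTiter-Glo, added after the beta-lactamase FRET read in the same wells, gave cytotoxicity in PR-UAS-bla HEK293T cells treated with compounds for 16 hr at 37C.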
Test [2] in a line: qHTS assay to identify small molecule antagonists of the TGF-beta/Smad signaling pathway - cell viability counter screen (AID 1346824). Also: nearly all actives have a fitted effect of over 50% in size. In outline:
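SBE-bla HEK 293T cells, incubated overnight, then compound plus 0.25 ng/mL TGF-beta1 (stock added) for 5 hr at 37 C. Viability was read in the same wells by CellTiter-Glo luminescence after 30 min at room temperature.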

Test [3] is described as follows: qHTS assay to identify small molecule agonists of the TGF-beta/Smad signaling pathway - cell viability counter screen (AID 1346829). Also: top concentration of the series differs between compounds; nearly all actives have a fitted effect of over 45% in size. The essentials:
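SBE-bla HEK 293T cells plated overnight, compound exposure 5 hr at 37 C. Viability read in the same wells by CellTiter-Glo luminescence after 30 min at room temperature, following the beta-lactamase read.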

In test [4] the target is Thyrotropin-releasing hormone receptor (Homo sapiens) (UniProt P34981). As to the kind of experiment: qHTS assay to identify small molecule antagonists of the thyrotropin-releasing hormone receptor (TRHR) signaling pathway (AID 1346877; active = well fitted inhibition curve with a large enough effect in the repeat runs, not every such curve was filed as active; also: series mostly up to about 51 µM). The essentials: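 Overnight-plated (18 h, 37 °C) HEK293 cells expressing TRHR were dye-loaded 2 h, treated with compound, then stimulated with TRH at 1 nM final. Fluorescence intensity was captured every second for 3 min.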
In general terms: Quantitative high-throughput screening tests each substance at several concentrations.

For test [5] the target is unchanged. Briefly: qHTS assay to identify small molecule agonists of the thyrotropin-releasing hormone receptor (TRHR) signaling pathway (AID 1346891; calls by dose curve; also: series mostly up to about 58 µM). In outline:
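Intracellular calcium rise, read as fluorescence every second for 3 min, served as the agonist signal in dye-loaded HEK293 cells expressing TRHR; each compound ran at 15 concentrations in triplicate.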

Test [6] is described as follows: Human pregnane X receptor (PXR) small molecule agonists, qHTS cell viability counter screen (AID 1346977). Also: nearly all actives have a fitted effect of over 50% in size. The essentials:
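PXR-Luc HepG2, 2,000 cells/well, 5% charcoal-stripped FBS; 5hr settle; cpd 24hr, 37C/5% CO2; CellTiter-Fluor at 23hr, read 1hr later (fluorescence).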

Test [7] in a line: Caspase-3/7 induction in HepG2 cells by small molecules, qHTS assay (AID 1346978). Also: nearly all actives have a fitted effect of over 15% in size. The essentials:
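Wild-type HepG2 cells, 2,000/well, settled 5 hr at 37 C and 5% CO2, then compound-treated for 17 hr; caspase-3/7 activity read by luminescent Caspase-Glo 3/7 after 30 min at room temperature.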

The nature of test [8]: Caspase-3/7 induction in CHO-K1 cells by small molecules, qHTS cell viability counter screen (AID 1346979). Also: nearly all actives have a fitted effect of over 35% in size. In outline: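 Cells (CHO-K1, wild type) are plated at 1,500 per well and incubated 5hr. Test compounds in DMSO are then pinned in, followed by 16hr at 37C and 5% CO2. Viability is read by CellTiter-Fluor fluorescence after 1hr.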
Test [9] is described as follows: Caspase-3/7 induction in CHO-K1 cells by small molecules, qHTS assay (AID 1346980). Also: nearly all actives have a fitted effect of over 15% in size. In outline: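 Wild-type CHO-K1 cells exposed to compounds for 17hr at 37 C, 5% CO2. Caspase-3/7 activity then measured by Caspase-Glo 3/7 luminescence after 30min at room temperature.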
Test [10] can be described thus: Caspase-3/7 induction in HepG2 cells by small molecules, qHTS cell viability counter screen (AID 1346981). Also: series mostly up to about 92 µM; nearly all actives have a fitted effect of over 30% in size. In outline: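 Treatment of HepG2 cells with DMSO-delivered compounds ran 16 hr at 37 C following a 5-hr pre-incubation of 2,000 cells/well. CellTiter-Fluor fluorescence, read after 1 hr, served as the viability measure in a qHTS format.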
For test [11], the target named is Nuclear receptor subfamily 1 group I member 2 (Homo sapiens) (UniProt O75469). As to the kind of experiment: Human pregnane X receptor (PXR) small molecule agonists, qHTS assay (AID 1346982). Also: nearly all actives have a fitted effect of over 35% in size. In outline:
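Stable HepG2 line reporting PXR-mediated CYP3A4 expression via luciferase. Treatment: 24 hr with compounds in DMSO at 37 C. Detection: ONE-Glo luminescence.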

Test [12] deals with Cytochrome P450 2C19 (Homo sapiens) (UniProt P33261). Briefly: Cytochrome P450 Family 2 Subfamily C Member 19 (CYP2C19) small molecule antagonists: luciferase reporter qHTS assay (AID 1671197). Also: nearly all actives have a fitted effect of over 65% in size. Also: potency is read from the fitted curve at half-maximal effect. In outline: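 P450-Glo CYP2C19 system: enzyme-substrate mix with compound 10 min at room temperature, then NADPH regeneration solution, 1 h at 37C. Proluciferin-to-luciferin conversion detected by luminescence after 20 min with detection reagent; ketoconazole as positive control.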
For orientation: Reporter assays use an easily measured gene product as a stand-in for the process of interest.

For test [13], the target named is Cytochrome P450 2C9 (Homo sapiens) (UniProt P11712). Briefly: Cytochrome P450 Family 2 Subfamily C Member 9 (CYP2C9) small molecule antagonists: luciferase reporter qHTS assay (AID 1671198). Also: series mostly up to about 120 µM; nearly all actives have a fitted effect of over 50% in size. The essentials:
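P450-Glo proluciferin substrate with CYP2C9 enzyme; 10 min RT preincubation, then NADPH regeneration 1 h at 37C; luciferin detection reagent 20 min RT, luminescence in relative luminescence units.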

In test [14] the target is Cytochrome P450 1A2 (Homo sapiens) (UniProt P05177). As to the kind of experiment: Cytochrome P450 Family 1 Subfamily A Member 2 (CYP1A2) small molecule antagonists: luciferase reporter qHTS assay (AID 1671199). Also: nearly all actives have a fitted effect of over 50% in size. Also: potency is read from the fitted curve at half-maximal effect. In outline:
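Read-out is luminescence from luciferin detection reagent (20 min) proportional to CYP1A2 activity; compounds in DMSO preincubated 10 min with enzyme and proluciferin substrate, then NADPH regeneration solution, 1 h, room temperature.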

Test [15] has as its target Voltage-gated inwardly rectifying potassium channel KCNH2 (Homo sapiens) (UniProt Q12809). Briefly: Human Ether-a-go-go-Related Gene (hERG) channel small molecule antagonists: fluorescence cell-based qHTS assay (AID 1671200). In outline:
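Channel function was assessed by thallium flux. Cells seeded the previous day and kept at 37 C took up FluxOR II dye over 1 h in the dark at room temperature, then sat another 10 min before stimulation.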

Test [16] can be described thus: qHTS assay to identify small molecule agonists of the TGF-beta/Smad signaling pathway (AID 1346859; active = well fitted activation curve with a large enough effect in the signal ratio in the repeat runs, not every such curve was filed as active; the % refers to the signal ratio; also: series mostly up to about 77 µM). In outline:
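SBE-bla HEK 293T, 4,000 cells/well, plated o/n; cpd in DMSO, 5 hr, 37 C/5% CO2; B/G FRET substrate 2 hr RT; ex 405, em 460/530 nm.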

The target of test [17] is Cytochrome P450 2D6 (Homo sapiens) (UniProt P10635). Briefly: Cytochrome P450 Family 2 Subfamily D Member 6 (CYP2D6) small molecule antagonists: luciferase reporter qHTS assay (AID 1671196). Also: nearly all actives have a fitted effect of over 50% in size. Also: potency is read from the fitted curve at half-maximal effect. In outline:
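Chemicals tested for interference with CYP2D6 activity; proluciferin substrate, NADPH regeneration, 1 h at room temperature, luminescent detection.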

Test [18] addresses Cytochrome P450 3A4 (Homo sapiens) (UniProt P08684). As to the kind of experiment: Cytochrome P450 Family 3 Subfamily A Member 4 (CYP3A4) small molecule antagonists: luciferase reporter qHTS assay (AID 1671201). In outline: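 Compounds in DMSO were pin-transferred onto CYP3A4 enzyme-substrate mix and held 10 min at room temperature. NADPH regenerating solution started the reaction for 1 h; luciferin detection reagent stopped it, and luminescence was read after 20 min.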

Seven compounds from PubChem BioAssay (Tox21) can be followed below.

“And” between values parts separate entries of the source, which are not always exact repeats. Equal entries are not always repeated. Results filed as inconclusive are left out. Some compounds were tested as several samples or in several runs, with calls that do not always agree. The source made the active and inactive calls. Unless noted, calls follow the shape of the dose curve; as a rule, active = well fitted curve in the direction sought with a large enough effect in the repeat runs; inconclusive = weak or mixed curves; inactive = no such curve, though single readings can be large; an effect the other way counts as inactive or inconclusive.

Thyrotropin-releasing hormone receptor (Homo sapiens), sequence (P34981 whole entry, looked up): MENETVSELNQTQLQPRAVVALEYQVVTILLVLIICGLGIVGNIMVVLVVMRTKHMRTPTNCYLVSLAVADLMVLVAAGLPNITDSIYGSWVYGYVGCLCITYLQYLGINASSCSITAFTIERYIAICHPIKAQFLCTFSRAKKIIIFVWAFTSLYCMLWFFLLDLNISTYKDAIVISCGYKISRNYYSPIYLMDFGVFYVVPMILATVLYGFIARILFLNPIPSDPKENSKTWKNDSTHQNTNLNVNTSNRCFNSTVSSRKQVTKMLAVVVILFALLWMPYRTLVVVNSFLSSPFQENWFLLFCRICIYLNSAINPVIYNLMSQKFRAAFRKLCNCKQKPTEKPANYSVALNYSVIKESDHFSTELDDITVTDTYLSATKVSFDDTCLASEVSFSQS
Cytochrome P450 2D6 (Homo sapiens), sequence (P10635 whole entry, looked up): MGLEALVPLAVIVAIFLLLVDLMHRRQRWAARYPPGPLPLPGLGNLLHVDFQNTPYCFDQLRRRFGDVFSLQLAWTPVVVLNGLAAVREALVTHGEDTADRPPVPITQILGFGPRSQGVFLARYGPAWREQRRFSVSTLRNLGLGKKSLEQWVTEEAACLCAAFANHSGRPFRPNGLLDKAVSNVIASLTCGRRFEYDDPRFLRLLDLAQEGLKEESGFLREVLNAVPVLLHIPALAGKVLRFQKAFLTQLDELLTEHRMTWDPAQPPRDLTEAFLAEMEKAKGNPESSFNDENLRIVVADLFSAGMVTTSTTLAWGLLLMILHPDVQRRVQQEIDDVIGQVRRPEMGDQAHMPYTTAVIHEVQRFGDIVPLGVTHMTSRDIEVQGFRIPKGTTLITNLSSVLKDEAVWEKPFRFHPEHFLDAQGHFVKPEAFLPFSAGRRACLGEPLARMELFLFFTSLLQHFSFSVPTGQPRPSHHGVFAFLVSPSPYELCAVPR
Cytochrome P450 2C9 (Homo sapiens), sequence (P11712 whole entry, looked up): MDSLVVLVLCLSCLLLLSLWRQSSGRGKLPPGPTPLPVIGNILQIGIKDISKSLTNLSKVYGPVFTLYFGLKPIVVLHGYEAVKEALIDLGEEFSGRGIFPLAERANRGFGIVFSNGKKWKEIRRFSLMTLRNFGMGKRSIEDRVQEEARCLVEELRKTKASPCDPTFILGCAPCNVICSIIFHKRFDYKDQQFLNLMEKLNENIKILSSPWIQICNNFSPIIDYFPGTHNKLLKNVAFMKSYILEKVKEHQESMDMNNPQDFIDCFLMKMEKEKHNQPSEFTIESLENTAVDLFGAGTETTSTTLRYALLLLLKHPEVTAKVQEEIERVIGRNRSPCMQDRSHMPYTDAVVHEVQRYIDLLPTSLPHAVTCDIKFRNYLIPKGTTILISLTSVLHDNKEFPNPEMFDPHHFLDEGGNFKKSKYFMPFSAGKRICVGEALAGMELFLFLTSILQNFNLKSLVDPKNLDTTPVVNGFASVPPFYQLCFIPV
Nuclear receptor subfamily 1 group I member 2 (Homo sapiens), sequence (O75469 whole entry, looked up): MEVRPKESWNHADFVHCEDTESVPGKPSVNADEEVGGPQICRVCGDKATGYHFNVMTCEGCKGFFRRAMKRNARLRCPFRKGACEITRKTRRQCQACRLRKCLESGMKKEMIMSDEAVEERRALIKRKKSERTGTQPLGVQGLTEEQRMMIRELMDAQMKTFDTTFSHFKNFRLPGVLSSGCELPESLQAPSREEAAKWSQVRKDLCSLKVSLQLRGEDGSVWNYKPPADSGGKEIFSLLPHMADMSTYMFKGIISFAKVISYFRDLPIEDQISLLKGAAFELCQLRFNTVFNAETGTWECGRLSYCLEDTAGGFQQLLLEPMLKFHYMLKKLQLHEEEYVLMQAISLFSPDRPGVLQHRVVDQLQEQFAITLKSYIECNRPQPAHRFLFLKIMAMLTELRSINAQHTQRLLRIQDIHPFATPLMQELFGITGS
Cytochrome P450 2C19 (Homo sapiens), sequence (P33261 whole entry, looked up): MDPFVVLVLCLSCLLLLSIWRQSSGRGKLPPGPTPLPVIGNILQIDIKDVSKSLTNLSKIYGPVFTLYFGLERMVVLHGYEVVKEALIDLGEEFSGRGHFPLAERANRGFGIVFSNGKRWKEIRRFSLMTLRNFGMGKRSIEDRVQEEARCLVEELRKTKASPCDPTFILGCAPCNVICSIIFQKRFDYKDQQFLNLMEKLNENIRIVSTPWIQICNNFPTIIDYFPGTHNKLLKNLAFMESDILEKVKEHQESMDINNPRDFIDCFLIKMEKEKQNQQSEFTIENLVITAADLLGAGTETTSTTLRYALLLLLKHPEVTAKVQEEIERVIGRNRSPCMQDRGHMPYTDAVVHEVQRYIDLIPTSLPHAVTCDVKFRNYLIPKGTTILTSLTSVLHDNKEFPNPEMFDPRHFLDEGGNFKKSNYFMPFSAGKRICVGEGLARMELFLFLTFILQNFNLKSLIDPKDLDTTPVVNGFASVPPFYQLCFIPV
Cytochrome P450 3A4 (Homo sapiens), sequence (P08684 whole entry, looked up): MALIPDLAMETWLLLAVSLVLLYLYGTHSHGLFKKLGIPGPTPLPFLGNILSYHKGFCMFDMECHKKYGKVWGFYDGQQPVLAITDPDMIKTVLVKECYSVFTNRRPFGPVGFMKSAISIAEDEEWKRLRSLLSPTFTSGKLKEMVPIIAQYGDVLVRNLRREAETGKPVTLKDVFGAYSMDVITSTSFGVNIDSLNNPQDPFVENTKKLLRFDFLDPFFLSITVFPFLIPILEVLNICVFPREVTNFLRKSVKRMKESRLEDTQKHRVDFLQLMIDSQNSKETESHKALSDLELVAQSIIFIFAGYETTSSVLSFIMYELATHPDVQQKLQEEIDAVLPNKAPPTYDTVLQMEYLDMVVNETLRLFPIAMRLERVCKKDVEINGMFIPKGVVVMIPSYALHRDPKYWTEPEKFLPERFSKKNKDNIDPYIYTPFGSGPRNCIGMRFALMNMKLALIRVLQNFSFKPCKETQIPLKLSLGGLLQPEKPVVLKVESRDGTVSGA
Cytochrome P450 1A2 (Homo sapiens), sequence (P05177 whole entry, looked up): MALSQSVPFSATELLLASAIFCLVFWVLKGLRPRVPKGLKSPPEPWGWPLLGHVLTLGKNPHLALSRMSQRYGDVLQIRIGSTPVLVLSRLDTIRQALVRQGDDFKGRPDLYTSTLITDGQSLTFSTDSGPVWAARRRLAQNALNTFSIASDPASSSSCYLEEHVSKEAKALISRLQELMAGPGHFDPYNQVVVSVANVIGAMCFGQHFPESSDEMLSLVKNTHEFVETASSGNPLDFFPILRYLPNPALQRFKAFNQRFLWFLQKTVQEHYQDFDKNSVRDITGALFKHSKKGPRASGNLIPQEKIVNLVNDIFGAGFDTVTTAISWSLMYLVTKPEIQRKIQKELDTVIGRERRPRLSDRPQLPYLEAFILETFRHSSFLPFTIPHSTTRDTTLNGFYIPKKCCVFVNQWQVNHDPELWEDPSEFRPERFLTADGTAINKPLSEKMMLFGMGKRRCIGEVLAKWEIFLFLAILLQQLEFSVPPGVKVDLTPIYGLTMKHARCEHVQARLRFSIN
Voltage-gated inwardly rectifying potassium channel KCNH2 (Homo sapiens), sequence (Q12809 whole entry, looked up): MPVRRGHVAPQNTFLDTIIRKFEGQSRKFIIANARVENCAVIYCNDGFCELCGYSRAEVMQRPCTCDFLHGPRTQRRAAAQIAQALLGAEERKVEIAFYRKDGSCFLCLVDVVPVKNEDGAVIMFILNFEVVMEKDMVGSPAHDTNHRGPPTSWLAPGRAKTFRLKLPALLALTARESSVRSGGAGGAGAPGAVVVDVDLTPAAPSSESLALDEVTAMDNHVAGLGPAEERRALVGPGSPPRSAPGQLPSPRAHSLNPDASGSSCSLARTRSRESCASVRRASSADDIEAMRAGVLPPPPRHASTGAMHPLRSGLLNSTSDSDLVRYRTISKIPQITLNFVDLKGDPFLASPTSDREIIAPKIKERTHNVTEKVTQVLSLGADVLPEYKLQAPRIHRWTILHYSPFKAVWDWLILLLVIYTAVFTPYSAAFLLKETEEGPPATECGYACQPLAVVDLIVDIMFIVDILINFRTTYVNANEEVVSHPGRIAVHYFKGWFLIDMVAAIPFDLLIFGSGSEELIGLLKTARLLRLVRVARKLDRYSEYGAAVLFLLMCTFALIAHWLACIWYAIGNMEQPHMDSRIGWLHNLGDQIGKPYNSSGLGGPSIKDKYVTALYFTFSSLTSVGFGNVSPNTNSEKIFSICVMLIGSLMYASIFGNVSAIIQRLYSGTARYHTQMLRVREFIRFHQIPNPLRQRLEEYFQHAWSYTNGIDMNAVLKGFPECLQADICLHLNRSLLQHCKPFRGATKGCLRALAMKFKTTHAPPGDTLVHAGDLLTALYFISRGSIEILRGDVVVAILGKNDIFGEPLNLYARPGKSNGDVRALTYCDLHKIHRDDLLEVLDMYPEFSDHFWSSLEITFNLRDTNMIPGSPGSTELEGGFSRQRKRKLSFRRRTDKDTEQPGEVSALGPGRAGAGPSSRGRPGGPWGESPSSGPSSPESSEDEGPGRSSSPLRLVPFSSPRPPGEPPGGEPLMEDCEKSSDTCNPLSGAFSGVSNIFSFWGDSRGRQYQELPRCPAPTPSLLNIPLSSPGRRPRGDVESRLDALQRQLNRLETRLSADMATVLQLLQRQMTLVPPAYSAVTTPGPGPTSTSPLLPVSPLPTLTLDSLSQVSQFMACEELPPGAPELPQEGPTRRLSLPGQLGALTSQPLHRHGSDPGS

With `C=C(C)C(=O)O[C@H]1C[C@@H]2CC[C@@]1(C)C2(C)C`, the Potency was 8.58 µM (active) and inactive in test [1]; 17.7 µM (active) and inactive in [12]. The Potency entry in test [2], in test [3], in test [4], in test [6], in [7] and in test [8] was “inactive” throughout. Besides, the Potency entry in test [10], in test [11], in test [13] and in test [14] was “inactive” throughout. Further, the result in test [5], in [9] and in [15] was inactive.
In the case of `Cc1cc(C)c(C)cc1C`, the Potency entry in test [1], in [2], in test [3], in test [4], in test [6] and in [8] was “inactive” in each case. Moreover, the Potency entry in test [10], in test [11], in test [12], in test [13] and in [14] was “inactive” in each case. Moreover, the compound was classed as inactive in test [16], in [5], in test [9] and in [15].
Turning to `O=C(O)c1ccc(C(=O)O)cc1`, the Potency entry in [1], in test [2], in test [3], in test [4], in test [6] and in test [7] was “inactive” throughout. Further, the Potency result in test [8], in test [10], in test [11], in test [17], in test [12] and in [13] was “inactive” in each case. For the same compound, the Potency result in test [18] was “inactive”. The call in [5], in test [9] and in test [15] was inactive.
In the case of `CCCC(C)=O`, the Potency entry in test [1], in [2], in test [3], in test [4], in [6] and in [8] was “inactive” each time. For the same compound, the Potency entry in test [10], in test [11], in [12], in [13] and in test [14] was “inactive” throughout. For the same compound, the compound was called inactive in [16], in test [5], in test [9] and in test [15].
In the case of `CCC(O)OC(O)CC` (stereo unspecified), the Potency entry in test [1], in test [2], in test [3], in test [4], in test [6] and in test [10] was “inactive” in each case. In addition, the Potency result in [11], in test [12], in [13] and in test [14] was “inactive” throughout. Further, the outcome in [16], in test [5], in [9] and in test [15] was inactive. Further, in test [17], the Potency was 36 µM (active) and inactive.
For `O=C(O)c1cc(C(=O)O)cc(S(=O)(=O)O)c1`, the Potency result in test [1], in [2], in test [3], in [6], in [8] and in [10] was “inactive” each time. For the same compound, the Potency entry in test [11], in [12], in test [13] and in [18] was “inactive” each time. Moreover, the compound was classed as inactive in test [16], in test [9] and in test [15]. The Potency result in test [14] is “inactive and 39.9 µM (active)”.
Consider `OCC(CO)(CBr)CBr`, for which the Potency entry in test [1], in [2], in test [3], in test [4], in test [6] and in test [10] was “inactive” throughout. Moreover, the Potency entry in test [11], in test [17], in test [12], in test [13] and in test [18] was “inactive” in each case. The result in test [16], in test [5], in test [9] and in [15] was inactive. The Potency in [14] is 40.4 µM (active) and inactive.
